The values below come from publication PMC7826789 (International Journal of Molecular Sciences, 2021).

Each structure is given as a SMILES string.

The subject of the first test is FLT1.
Regarding `CCn1cc(-c2ccnc3[nH]c(-c4cccc(CN(C)C)c4)cc23)c(-c2ccc(NC(=O)N(C)C)cc2)n1` [GSK1070916], the Kinases covered entry was “FLT1”.

In the case of `CCS(=O)(=O)c1ccc(OC)c(Nc2ncc(-c3cccc(F)c3)o2)c1` [GW621970X], the Kinases covered entry is listed as “FLT1”.

As for `O=C(Nc1ccccc1)Nc1cccc(Oc2ccc3nccn3n2)c1` [TPKI-39], the Kinases covered result was “FLT1”.

With `CCS(=O)(=O)c1ccc(OC)c(Nc2ncc(-c3cccc(OC)c3)o2)c1` [GW580509X], the Kinases covered result is on record as “FLT1”.

The subject of another test is GAK.
Regarding `CCCc1cc(N2CCCN(C)CC2)nc2sc3c(N)ncnc3c12` [BI00604564], the Kinases covered entry is “GAK”.

For `O=C(O)/C=C/C(=O)O.OCCCNc1nccc(-c2c(-c3ccc(F)cc3)nn3cc(C(F)(F)F)ccc23)n1` [GW569293E], the Kinases covered result was “GAK”.

On to `C#Cc1cccc(Nc2ncnc3cc(OC)c(OC4CCN(C)CC4)cc23)c1` [BI00007366], for which the Kinases covered entry is recorded as “GAK”.

As for `COc1cc(Nc2ccnc3ccc(Br)cc23)cc(OC)c1OC` [CA93.0], the Kinases covered result is recorded as “GAK”.

`COc1cc2ncnc(Nc3ccc(F)c(Cl)c3)c2cc1O[C@H]1CC[C@H](N)CC1` [BIBW3133BS]: the Kinases covered entry is listed as “GAK”.

The subject of the next test is GSK3A.
On to `COc1cccc(-n2ncc3c(N/N=C/c4ccncc4)ncnc32)c1` [GW784752X], for which the Kinases covered result is “GSK3A”.

On to `COc1ccc(CSc2nnc(-c3ccc4ncsc4c3)o2)cc1C(F)(F)F` [TPKI-91], for which the Kinases covered result is on record as “GSK3A”.

Consider `O=C(Nc1n[nH]c2nc(-c3nccs3)c(Br)cc12)C1CCCC1` [SB-742609], for which the Kinases covered entry is “GSK3A”.

Turning to `CCC(NN(C)C)=C1C(=O)Nc2ccc(C(C)=O)cc21` [BI00036838], the Kinases covered result is “GSK3A”.
